# In PubChem BioAssay:
# Unmarked numbers belong to inactive results. How the calls were made is not given here.
# Biological target: Pantothenate synthetase (Mycobacterium tuberculosis (strain ATCC 25618 / H37Rv)) (UniProt P9WIL5)
# Assay: Coupled enzyme confirmation of inhibitors against recombinant Mtb PanC (AID 375);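 further: 0% = full reaction with vehicle and 100% = no enzyme background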
# Details: coupled enzyme assay; at 10 µM, active compounds read high
# Chain of Pantothenate synthetase (Mycobacterium tuberculosis (strain ATCC 25618 / H37Rv)) (P9WIL5 whole entry, looked up): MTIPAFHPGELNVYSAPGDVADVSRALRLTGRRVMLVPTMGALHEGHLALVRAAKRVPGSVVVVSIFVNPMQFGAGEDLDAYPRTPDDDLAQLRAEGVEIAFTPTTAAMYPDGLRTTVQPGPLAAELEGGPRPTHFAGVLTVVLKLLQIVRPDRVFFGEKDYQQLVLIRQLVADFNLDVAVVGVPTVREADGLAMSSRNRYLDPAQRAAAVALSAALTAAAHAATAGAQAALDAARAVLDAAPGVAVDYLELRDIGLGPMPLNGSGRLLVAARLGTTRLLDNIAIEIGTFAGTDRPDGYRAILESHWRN
row,Structure (SMILES),inhibition
1,CCc1cc(=O)oc2c(CN3CCN(C)CC3)c(O)c(Cl)cc12,5%
2,S=C(c1ccc(-c2cc(Cl)ccc2Cl)o1)N1CCOCC1,0%
3,CCCN1C=CC(=C2C(=O)c3ccccc3C2=O)C=C1,0%
4,CCOC(=O)C1CCCN(C(=O)c2cc(=O)c3ccccc3o2)C1 (stereo not given),5%
5,COCCCN(Cc1ccccn1)S(=O)(=O)Cc1ccccc1,0%
6,CCN(CC)S(=O)(=O)c1ccc2[nH]cc(C(=O)NCCC3=CCCCC3)c(=O)c2c1,0%
7,CC(c1ccccc1)n1cnc2ccccc21 (stereo not given),0%
8,COc1ccc(NC(=O)Nc2ccc(C)cc2OC(F)F)cc1OC,3%
9,Cc1cc(C)nc(N2CCCC(C(=O)Nc3ccc4c(c3)OCO4)C2)n1 (stereo not given),0%
10,Cc1ccc(NC(=O)CSc2nnc(-c3ccc(S(=O)(=O)N4CCOCC4)cc3)n2C)cc1,1%
11,COc1ccc(-n2ncc3c(NCc4cccs4)ncnc32)cc1,0%
12,Cc1n[nH]c(C)c1S(=O)(=O)N1CCCCCC1,0%
13,CC(C)OC(=O)CSc1nnc(-c2ccc(C(C)(C)C)cc2)n1N,0%
14,Cc1ccc(-n2nnnc2SCC(=O)N2CCc3ccccc3C2)cc1,4%
15,Cc1c(Cl)cccc1NC(=O)CCN1CCCCCC1,0%
16,COc1cc(C2NC(=O)NC(C)=C2C(=O)OCC2CCCO2)ccc1O (stereo not given),0%
17,Cn1c2c(c(=O)n(C)c1=O)C(c1cccc(Br)c1)C1C(=O)c3ccccc3C1=N2 (stereo not given),9%
18,O=C1c2ccccc2C(Nc2ccc3nc(-c4cccnc4)[nH]c3c2)N1Cc1ccco1 (stereo not given),0%
19,COc1cccc(OCC(=O)Nc2ccccc2C(N)=O)c1,4%
20,Cc1ccc(S(=O)(=O)n2nc(OC(=O)c3ccco3)cc2N)cc1,2%

row,Structure (SMILES),inhibition
1,O=C(CP(=O)(CO)CO)c1ccc(Cl)cc1,0%
2,COC(=O)c1ccc2c(=O)n(CC3CCCO3)c(=S)[nH]c2c1 (stereo not given),0%
3,O=c1c(-c2ccccc2)coc2c(CN3CCOCC3)c(O)ccc12,6%
4,O=C(c1noc2c1CCc1ccccc1-2)N1CCOCC1,0%
5,CCOC(=O)CSC1=C(C#N)C(=O)NC(c2ccc(OC)c(OC)c2)S1 (stereo not given),16%
6,C=C(Cl)COC(=O)[C@H]1C2C=CC(C2)C1C(=O)O (stereo not given in full),2%
7,CCCC1c2ccc(C)n2CCN1C(=O)Nc1ccccc1Cl (stereo not given),1%
8,O=C(CSc1nnc2scc(-c3ccccc3)n12)N1CCN(Cc2ccccc2)CC1,6%
9,CCCn1c(=N)n(CCOc2ccc(OC)cc2)c2ccccc21,0%
10,Cc1c(C(=O)OC(C)C)[nH]c2c1C(=O)CCC2,0%
11,Cc1ccc2c(c1)CCCN2C(=O)Nc1ccc2c(c1)OCO2,2%
12,Cc1cccc2sc(NC(=O)CN(C)S(=O)(=O)c3cccs3)nc12,2%
13,O=C(Nc1cnccn1)c1cccs1,0%
14,O=C(Nc1ccccc1C(=O)N1CCN(c2ccccc2)CC1)c1ccco1,0%
15,COc1cccc(-c2noc(C3CCCN(C(=O)Cc4ccccc4)C3)n2)c1 (stereo not given),0%
16,COc1ccc(-c2nc(CS(=O)CC(=O)NCc3ccccn3)c(C)o2)cc1 (stereo not given),0%
17,COc1ccc2c(c1)C1(Nc3ccccc3-c3nc4ccccc4n31)C(=O)N2 (stereo not given),0%
18,Cc1ccc(S(=O)(=O)Cn2nnnc2C(C(C)C)N2CCN(C(=O)c3ccco3)CC2)cc1 (stereo not given),0%
19,COc1ccccc1N1C(=O)c2ccccc2NC1c1ccncc1 (stereo not given),3%
20,C/C=C(\CS(=O)(=O)c1ccccc1)S(=O)(=O)c1ccccc1,0%
